# Of roughly 8,800 targets only a part is listed; those with a hit were picked by preference. About 0.5% of all pairs of compound and target were hits. Values without a mark were called inactive.
# Columns and labels:
# Experiment in all cases: log2 fold change, soluble protein after heating vs DMSO (PISA); higher = thermal stabilisation; K562 lysate, 10 uM; active = over 0.2 and 3.5 SD of the protein, either way, in both replicates (recomputed)
# alvocidib = compound: CN1CC[C@H](c2c(O)cc(O)c3c(=O)cc(-c4ccccc4Cl)oc23)[C@H](O)C1 [alvocidib]
# In short: (§1)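 Following dounce homogenisation of K562 pellets in PBS pH 7.4 with 1 mM MgCl2, crude extract at 1 mg/mL protein was incubated for 30 min with 10 μM compound. Aliquots were then heated for 3 min over 48°C-58°C and pooled, NP-40 was added to 0.5% at 4°C, and soluble protein was recovered as the supernatant at 21,000xg for 90 min. Channel-sum-equalised TMTpro 16plex LC-MS/MS quantified this protein. Each value, from duplicates, is a log-two fold change in thermal stability relative to solvent controls.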
# Tubastatin A = compound: CN1CCc2c(c3ccccc3n2Cc2ccc(C(=O)NO)cc2)C1 [Tubastatin A]
# In short: as §1
# [1] = compound: CNC(=O)C1=CC=CC=C1NC2=NC(=NC=C2Cl)NC3=C(C=C(C=C3)N4CCOCC4)OC
# In short: as §1
# defactinib = compound: CNC(=O)c1ccc(Nc2ncc(C(F)(F)F)c(NCc3nccnc3N(C)S(C)(=O)=O)n2)cc1 [defactinib]
# In short: as §1
# [2] = compound: CNc1nc(-c2ccc3c(N)n[nH]c3c2)cc(N2C[C@@H](C(=O)NC3CCCCC3)CC[C@H]2C)n1
# In short: as §1
# encorafenib = compound: COC(=O)N[C@@H](C)CNc1nccc(-c2cn(C(C)C)nc2-c2cc(Cl)cc(NS(C)(=O)=O)c2F)n1 [encorafenib]
# In short: as §1
# [3] = compound: COC(=O)[C@H](CCSC)NC(=O)C1=C(C=C(C=C1)NC[C@H](CS)N)C2=CC=CC=C2
# In short: as §1
# alisertib = compound: COc1cc(Nc2ncc3c(n2)-c2ccc(Cl)cc2C(c2c(F)cccc2OC)=NC3)ccc1C(=O)O [alisertib]
# In short: as §1
# [4] = compound: COc1cc2nc(-c3cc(F)ccc3O)nc(N[C@@H]3CNC[C@H]3C(C)(C)O)c2cc1OC
# In short: as §1
# gefitinib = compound: COc1cc2ncnc(Nc3ccc(F)c(Cl)c3)c2cc1OCCCN1CCOCC1 [gefitinib]
# In short: as §1
# lapatinib = compound: CS(=O)(=O)CCNCc1ccc(-c2ccc3ncnc(Nc4ccc(OCc5cccc(F)c5)c(Cl)c4)c3c2)o1 [lapatinib]
# In short: as §1
# pictilisib = compound: CS(=O)(=O)N1CCN(Cc2cc3nc(-c4cccc5[nH]ncc45)nc(N4CCOCC4)c3s2)CC1 [pictilisib]
# In short: as §1
# crizotinib = compound: C[C@@H](Oc1cc(-c2cnn(C3CCNCC3)c2)cnc1N)c1c(Cl)ccc(F)c1Cl [crizotinib]
# In short: as §1
# [5] = compound: C[C@H](C1=CC=C(C=C1)C(=O)NC2=C3C=CNC3=NC=C2)N
# In short: as §1
# duvelisib = compound: C[C@H](Nc1ncnc2nc[nH]c12)c1cc2cccc(Cl)c2c(=O)n1-c1ccccc1 [duvelisib]
# In short: as §1
# gandotinib = compound: Cc1cc(Nc2cc(CN3CCOCC3)c3nc(C)c(Cc4ccc(Cl)cc4F)n3n2)n[nH]1 [gandotinib]
# In short: as §1
# tozasertib = compound: Cc1cc(Nc2cc(N3CCN(C)CC3)nc(Sc3ccc(NC(=O)C4CC4)cc3)n2)n[nH]1 [tozasertib]
# In short: as §1
# doramapimod = compound: Cc1ccc(-n2nc(C(C)(C)C)cc2NC(=O)Nc2ccc(OCCN3CCOCC3)c3ccccc23)cc1 [doramapimod]
# In short: as §1
# bafetinib = compound: Cc1ccc(NC(=O)c2ccc(CN3CC[C@H](N(C)C)C3)c(C(F)(F)F)c2)cc1Nc1nccc(-c2cncnc2)n1 [bafetinib]
# In short: as §1
# [6] = compound: Cc1cccc(CC(=O)N2CCc3c2ccc(-c2cn(C)c4ncnc(N)c24)c3F)n1
# In short: as §1
# Sequence of UniProt P45983 (P45983 whole entry, looked up): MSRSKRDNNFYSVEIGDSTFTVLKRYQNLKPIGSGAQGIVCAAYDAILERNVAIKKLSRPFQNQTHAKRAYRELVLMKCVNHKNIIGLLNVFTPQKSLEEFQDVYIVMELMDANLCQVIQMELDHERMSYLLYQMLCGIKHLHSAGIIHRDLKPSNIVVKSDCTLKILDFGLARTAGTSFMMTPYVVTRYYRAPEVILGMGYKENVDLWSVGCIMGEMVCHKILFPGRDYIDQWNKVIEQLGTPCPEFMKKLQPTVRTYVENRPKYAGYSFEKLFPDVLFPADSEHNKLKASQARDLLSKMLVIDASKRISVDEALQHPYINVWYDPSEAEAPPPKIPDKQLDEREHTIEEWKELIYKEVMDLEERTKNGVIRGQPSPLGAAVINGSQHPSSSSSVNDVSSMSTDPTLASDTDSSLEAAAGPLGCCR
# Sequence of UniProt Q8N653 (Q8N653 whole entry, looked up): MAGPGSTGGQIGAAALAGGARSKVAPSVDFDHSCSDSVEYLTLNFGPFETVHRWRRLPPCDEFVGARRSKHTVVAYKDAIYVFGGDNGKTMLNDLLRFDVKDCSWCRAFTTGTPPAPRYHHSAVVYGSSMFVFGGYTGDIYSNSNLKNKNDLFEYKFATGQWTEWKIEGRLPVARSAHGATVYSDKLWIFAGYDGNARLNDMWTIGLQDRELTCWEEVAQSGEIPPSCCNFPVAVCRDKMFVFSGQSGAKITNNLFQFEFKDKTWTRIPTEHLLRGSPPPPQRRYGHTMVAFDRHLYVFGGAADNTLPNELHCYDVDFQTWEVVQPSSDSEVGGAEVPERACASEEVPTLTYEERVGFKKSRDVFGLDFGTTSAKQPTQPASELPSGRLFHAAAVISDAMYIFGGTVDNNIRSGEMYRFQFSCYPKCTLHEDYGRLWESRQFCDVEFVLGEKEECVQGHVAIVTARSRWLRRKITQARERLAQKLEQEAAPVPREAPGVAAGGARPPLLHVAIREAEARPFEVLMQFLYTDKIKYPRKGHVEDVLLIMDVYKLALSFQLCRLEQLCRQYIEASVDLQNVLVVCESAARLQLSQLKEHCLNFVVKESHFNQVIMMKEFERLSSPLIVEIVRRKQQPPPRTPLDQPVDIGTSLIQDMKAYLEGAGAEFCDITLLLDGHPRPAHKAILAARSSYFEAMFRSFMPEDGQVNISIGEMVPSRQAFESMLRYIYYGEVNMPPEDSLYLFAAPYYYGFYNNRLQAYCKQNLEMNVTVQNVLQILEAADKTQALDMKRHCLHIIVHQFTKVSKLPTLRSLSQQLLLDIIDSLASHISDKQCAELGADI
# Sequence of UniProt Q16659 (Q16659 whole entry, looked up): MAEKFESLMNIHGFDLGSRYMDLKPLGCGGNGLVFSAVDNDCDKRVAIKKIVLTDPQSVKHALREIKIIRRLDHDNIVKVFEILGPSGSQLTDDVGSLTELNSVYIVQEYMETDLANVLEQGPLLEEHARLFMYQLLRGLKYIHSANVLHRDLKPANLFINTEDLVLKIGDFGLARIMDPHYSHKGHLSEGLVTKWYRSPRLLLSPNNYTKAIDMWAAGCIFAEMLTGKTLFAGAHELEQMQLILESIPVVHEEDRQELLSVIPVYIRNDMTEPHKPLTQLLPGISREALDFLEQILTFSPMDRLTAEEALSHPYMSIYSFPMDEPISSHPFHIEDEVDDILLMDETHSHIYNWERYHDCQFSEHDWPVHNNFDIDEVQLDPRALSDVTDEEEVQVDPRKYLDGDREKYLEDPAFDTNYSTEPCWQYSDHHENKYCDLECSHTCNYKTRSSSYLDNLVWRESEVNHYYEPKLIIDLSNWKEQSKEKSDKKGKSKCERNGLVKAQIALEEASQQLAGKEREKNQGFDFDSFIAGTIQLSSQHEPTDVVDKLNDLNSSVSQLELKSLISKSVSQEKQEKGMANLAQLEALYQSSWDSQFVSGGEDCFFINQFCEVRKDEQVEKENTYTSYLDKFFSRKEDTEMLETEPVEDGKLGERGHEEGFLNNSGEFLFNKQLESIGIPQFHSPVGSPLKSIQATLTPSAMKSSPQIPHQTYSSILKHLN
# Sequence of UniProt P14174 (P14174 whole entry, looked up): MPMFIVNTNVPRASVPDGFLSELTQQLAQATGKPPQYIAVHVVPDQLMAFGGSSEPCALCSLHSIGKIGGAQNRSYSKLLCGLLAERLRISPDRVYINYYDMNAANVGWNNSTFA
# Sequence of UniProt O00629 (O00629 whole entry, looked up): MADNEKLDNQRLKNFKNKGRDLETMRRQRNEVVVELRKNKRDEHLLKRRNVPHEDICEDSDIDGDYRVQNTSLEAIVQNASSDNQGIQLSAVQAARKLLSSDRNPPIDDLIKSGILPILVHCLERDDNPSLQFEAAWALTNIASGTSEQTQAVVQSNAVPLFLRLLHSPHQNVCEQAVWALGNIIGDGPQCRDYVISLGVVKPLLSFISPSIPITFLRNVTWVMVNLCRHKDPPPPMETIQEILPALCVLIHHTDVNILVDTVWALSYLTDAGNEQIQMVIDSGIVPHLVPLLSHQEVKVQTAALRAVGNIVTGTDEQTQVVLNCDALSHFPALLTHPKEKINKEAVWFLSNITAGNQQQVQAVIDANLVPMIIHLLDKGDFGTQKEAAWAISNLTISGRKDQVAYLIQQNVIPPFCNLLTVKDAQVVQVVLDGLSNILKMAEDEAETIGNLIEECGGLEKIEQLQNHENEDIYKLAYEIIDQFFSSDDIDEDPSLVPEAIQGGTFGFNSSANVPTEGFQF
# Sequence of UniProt Q9UBU8 (Q9UBU8 whole entry, looked up): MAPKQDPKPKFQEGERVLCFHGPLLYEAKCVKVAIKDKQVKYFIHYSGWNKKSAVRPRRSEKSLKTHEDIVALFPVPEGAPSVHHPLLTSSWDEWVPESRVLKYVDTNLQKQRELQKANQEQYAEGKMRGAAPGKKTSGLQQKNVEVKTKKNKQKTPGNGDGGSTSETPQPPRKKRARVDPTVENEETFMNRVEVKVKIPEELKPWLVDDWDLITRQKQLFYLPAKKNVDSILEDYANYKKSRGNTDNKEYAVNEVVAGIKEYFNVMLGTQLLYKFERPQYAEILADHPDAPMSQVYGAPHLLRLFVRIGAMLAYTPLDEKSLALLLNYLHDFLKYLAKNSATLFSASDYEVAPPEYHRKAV
# Sequence of UniProt Q7Z3D4 (Q7Z3D4 whole entry, looked up): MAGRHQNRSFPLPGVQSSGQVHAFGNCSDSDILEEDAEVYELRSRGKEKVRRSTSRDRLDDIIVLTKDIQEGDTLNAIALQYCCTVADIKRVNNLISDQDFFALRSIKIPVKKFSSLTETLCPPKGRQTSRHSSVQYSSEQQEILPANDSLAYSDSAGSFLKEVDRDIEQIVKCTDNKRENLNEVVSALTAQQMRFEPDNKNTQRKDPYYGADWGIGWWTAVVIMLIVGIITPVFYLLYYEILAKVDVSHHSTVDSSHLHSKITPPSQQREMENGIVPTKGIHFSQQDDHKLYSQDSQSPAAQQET
# Sequence of UniProt Q9BPX6 (Q9BPX6 whole entry, looked up): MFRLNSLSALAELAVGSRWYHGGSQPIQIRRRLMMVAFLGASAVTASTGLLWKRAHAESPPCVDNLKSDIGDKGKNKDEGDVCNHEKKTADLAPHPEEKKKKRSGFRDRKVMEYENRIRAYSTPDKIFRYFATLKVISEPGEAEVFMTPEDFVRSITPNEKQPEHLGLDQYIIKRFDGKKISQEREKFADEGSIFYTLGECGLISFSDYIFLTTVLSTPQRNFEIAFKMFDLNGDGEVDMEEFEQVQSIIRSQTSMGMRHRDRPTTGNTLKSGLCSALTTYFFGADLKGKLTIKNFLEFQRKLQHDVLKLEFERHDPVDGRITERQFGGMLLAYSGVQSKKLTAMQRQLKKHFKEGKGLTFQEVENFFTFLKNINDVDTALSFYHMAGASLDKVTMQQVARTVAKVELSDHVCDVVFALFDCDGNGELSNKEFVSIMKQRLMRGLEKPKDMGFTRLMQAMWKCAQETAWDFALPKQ
# Sequence of UniProt P10620 (P10620 whole entry, looked up): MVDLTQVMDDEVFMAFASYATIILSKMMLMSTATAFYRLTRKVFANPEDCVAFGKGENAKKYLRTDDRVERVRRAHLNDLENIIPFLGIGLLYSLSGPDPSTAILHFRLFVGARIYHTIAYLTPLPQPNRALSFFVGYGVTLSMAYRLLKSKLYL
# Sequence of UniProt P45985 (P45985 whole entry, looked up): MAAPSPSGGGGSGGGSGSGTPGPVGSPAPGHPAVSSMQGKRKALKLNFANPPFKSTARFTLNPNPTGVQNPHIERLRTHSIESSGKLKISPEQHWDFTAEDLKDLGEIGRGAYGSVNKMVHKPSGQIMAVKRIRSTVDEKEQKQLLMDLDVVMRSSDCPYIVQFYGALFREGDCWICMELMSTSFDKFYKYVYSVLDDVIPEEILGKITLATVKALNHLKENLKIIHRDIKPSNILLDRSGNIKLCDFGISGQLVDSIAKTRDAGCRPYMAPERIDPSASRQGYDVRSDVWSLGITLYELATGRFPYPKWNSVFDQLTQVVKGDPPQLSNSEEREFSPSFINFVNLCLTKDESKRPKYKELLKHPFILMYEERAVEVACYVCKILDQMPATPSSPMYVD
# Sequence of UniProt P27361 (P27361 whole entry, looked up): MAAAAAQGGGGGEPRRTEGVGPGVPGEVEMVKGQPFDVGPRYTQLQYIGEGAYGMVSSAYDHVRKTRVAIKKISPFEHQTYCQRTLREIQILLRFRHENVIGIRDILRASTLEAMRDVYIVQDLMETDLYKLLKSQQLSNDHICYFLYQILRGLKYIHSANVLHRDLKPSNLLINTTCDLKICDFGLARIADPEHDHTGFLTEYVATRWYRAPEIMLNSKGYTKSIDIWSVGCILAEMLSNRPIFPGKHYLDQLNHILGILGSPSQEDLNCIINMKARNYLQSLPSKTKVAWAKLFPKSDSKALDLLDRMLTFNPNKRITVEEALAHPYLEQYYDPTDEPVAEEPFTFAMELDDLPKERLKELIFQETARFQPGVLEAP
Target,log2 fold change (alvocidib),log2 fold change (Tubastatin A),log2 fold change [1],log2 fold change (defactinib),log2 fold change [2],log2 fold change (encorafenib),log2 fold change [3],log2 fold change (alisertib),log2 fold change [4],log2 fold change (gefitinib),log2 fold change (lapatinib),log2 fold change (pictilisib),log2 fold change (crizotinib),log2 fold change [5],log2 fold change (duvelisib),log2 fold change (gandotinib),log2 fold change (tozasertib),log2 fold change (doramapimod),log2 fold change (bafetinib),log2 fold change [6]
MAPK8 isoform 3 (UniProt P45983),0.01,-0.111,0.541 (active),-0.07,-0.144,0.135,0,-0.022,0.003,-0.042,-0.042,0.192,-0.089,-0.022,-0.07,0.281,-0.007,-0.049,-0.014,-0.037
MORF4L1 isoform 2 (UniProt Q9UBU8),-0.01,0.001,-0.001,-0.005,0.247 (active),-0.023,-0.021,0.045,0.044,0.008,0.024,0.023,0.025,-0.058,0.021,0.037,-0.019,-0.047,-0.01,0.006
MAPK3 (UniProt P27361),0.018,0.037,0.29 (active),0.061,0.079,-0.035,0.05,-0.028,0.052,-0.018,-0.028,0,-0.01,-0.021,-0.01,0.089,-0.038,-0.023,0.021,-0.043
MRPL15 (UniProt Q9P015),-0.122,0.022,-0.014,-0.011,0.088,0.053,-0.013,0.006,-0.014,-0.027,-0.021,0.036,-0.045,-0.421 (active),-0.013,0.134,0,0.079,-0.063,0.241
KPNA4 (UniProt O00629),-0.098,0.007,0.014,-0.002,0.008,0.02,-0.059,-0.007,0.002,0.013,0.03,0.011,-0.044,-0.217 (active),0.012,0.089,-0.018,0.02,0.049,0.155
LYSMD3 (UniProt Q7Z3D4),-0.001,0.127,-0.045,-0.062,0.092,0.031,-0.124,0.001,0.112,0.254,-0.039,-0.039,-0.018,-0.273,0.066,0.307,0.058,0.041,-0.057,0.23
MAP4 (UniProt P27816),-0.023,0.043,0.016,-0.02,0.037,-0.024,-0.031,-0.007,0.014,-0.02,-0.002,0.012,0.013,-0.032,-0.004,0.058,-0.014,-0.044,0.018,-0.007
KLC2 (UniProt Q9H0B6),-0.034,-0.072,0.004,-0.048,-0.006,0.01,0.043,-0.038,0.001,-0.098,-0.012,-0.057,-0.047,0.025,-0.031,-0.145,0.012,0.065,-0.043,0.074
MIF (UniProt P14174),-0.109,0.545 (active),0.103,-0.05,-0.145,-0.028,-0.013,0.005,-0.006,0.068,0.04,0.06,-0.022,-0.258 (active),0.022,0.11,-0.057,0.008,0.383,0.024
MICU1 isoform 3 (UniProt Q9BPX6),0.092,-0.065,0,0.026,-0.061,-0.037,-0.05,-0.025,-0.063,0.023,-0.052,-0.053,-0.107,0.253 (active),-0.007,-0.408 (active),0.049,-0.008,-0.077,-0.209
MMS19 isoform 8 (UniProt Q96T76),0.008,-0.144,0,-0.027,0.007,0.014,0.128,0.002,0.001,-0.022,-0.03,-0.04,-0.074,0.049,-0.003,-0.101,-0.004,0.023,-0.066,0.004
MAP2K4 isoform 2 (UniProt P45985),0.137,-0.08,0.081,0.013,0.061,0.122,0.087,-0.069,-0.022,-0.032,-0.036,-0.077,-0.086,0.619 (active),-0.012,-0.031,-0.087,-0.032,-0.05,-0.059
LZTR1 (UniProt Q8N653),0.178,-0.168,-0.001,-0.036,-0.012,-0.039,0.174,-0.047,0.137,0.091,0.177,-0.031,-0.092,0.135,-0.033,-0.121,-0.023,0.083,0.005,0.026
MAPKAPK2 (UniProt P49137),0.069,-0.078,0.077,-0.059,0.025,-0.026,0.046,-0.023,0.114,-0.013,-0.04,-0.05,-0.014,0.046,0.033,-0.03,0.004,0.092,-0.037,0.018
MGST1 (UniProt P10620),0.033,-0.011,0.07,0.02,0.038,0.007,0.001,0.009,0.023,-0.066,-0.047,0.018,0.003,0.22 (active),0.013,-0.025,-0.011,-0.041,-0.032,-0.016
MAPK6 (UniProt Q16659),0.133,-0.086,0.115,0.049,-0.023,-0.037,-0.092,-0.001,0.072,0.113,-0.038,-0.021,0.025,0.075,-0.008,-0.042,-0.024,-0.006,-0.028,-0.045

# — the supplement of paper PMC10849652
